According to PubChem BioAssay (Tox21):
Inconclusive results are not listed. A call without a number means that no potency is given here. Active and inactive are the calls of the source. Calls come from the whole dose curve.

Assay: qHTS assay to identify small molecule agonists of the progesterone receptor (PR) signaling pathway - cell viability counter screen (AID 1346799); note: nearly all actives have a fitted effect of over 45% in size
Settings: PR-UAS-bla HEK293T viability, CellTiter-Glo luminescence, 16 h; series mostly up to 92.4 µM
Source text: National Center for Advancing Translational Sciences [NCATS]
NIH Chemical Genomics Center [NCGC]
U.S. Environmental Protection Agency [EPA]
National Institutes of Environmental Health Sciences [NIEHS]
National Toxicology Program [NTP]
U.S. Food and Drug Administration [FDA]
Progesterone receptor (PR), a nuclear hormone receptor, plays an important role in development, metabolic homeostasis and reproduction. It is activated by the steroid hormone progesterone. Endocrine disrupting chemicals (EDCs) and their interactions with steroid hormone receptors like PR causes disruption of normal endocrine function. To identify the compounds that stimulate PR signaling, a PR-UAS-bla GripTite cell line i.e. PR-UAS-bla HEK293T (Invitrogen, Carlsbad, CA, USA) containing a beta-lactamase reporter gene under the control of an UAS response element was used to screen Tox21 10K compound library. The cytotoxicity of the Tox21 compound library against the PR-bla cell line was tested in parallel by measuring the cell viability using CellTiter-Glo assay in the same wells.
Tox21 Assay Protocol Summary:
PR-UAS-bla HEK293T cells were dispensed at 3,000 cells/5 uL of assay medium containing 2% charcoal stripped FBS per well into black wall/clear-bottom 1536-well plates using a Multidrop Combi (ThermoFisher Scientific, Waltham, MA) dispenser. After the assay plates were incubated at a 37C and 5% CO2 for 6 hr, 23 nL of compounds dissolved in DMSO, positive controls or DMSO only was transferred to the assay plate by a Pintool station (Kalypsys, San Diego, CA). The plates were incubated at 37C and 5% CO2 for 16 hr. Then 1 uL of LiveBLAzer B/G FRET substrate was added using a Flying Reagent Dispenser (FRD, Aurora Discovery, San Diego, CA), the plates were incubated at room temperature for 2 hours, and fluorescence intensity was measured by an Envision plate reader (PerkinElmer, Shelton, CT). For cell viability readout that measures cytotoxicity, 4 uL/well of CellTiter-Glo reagent was added into the assay plates using a FRD. After 30 min incubation at room temperature, the luminescence intensity in the plates was measured using a ViewLux (PerkinElmer) plate reader.

| SMILES | Potency |
| --- | --- |
| NC(=O)c1ccc([N+](=O)[O-])cc1Cl | inactive |
| CCc1cc(C(N)=S)ccn1 | inactive |
| C[C@]12C=CC(=O)C=C1CC[C@@H]1[C@@H]2C(=O)C[C@@]2(C)[C@H]1CC[C@]2(O)C(=O)CO | inactive |
| CC(C)(C)NCC(O)c1ccc(O)c(CO)c1 (stereo not given) | inactive |
| CO[C@H]1C=CO[C@@]2(C)Oc3c(C)c(O)c4c(O)c(c(/C=N/N5CCN(C)CC5)c(O)c4c3C2=O)NC(=O)/C(C)=C\C=C[C@H](C)[C@H](O)[C@@H](C)[C@@H](O)[C@@H](C)[C@H](OC(C)=O)[C@@H]1C | inactive |
| CC1=C(/C=C/C(C)=C/C=C/C(C)=C/C(=O)O)C(C)(C)CCC1 | inactive |
| NCCNc1cccc2ccccc12 | inactive |
| CC(=O)OC/C=C(C)/C=C/C=C(C)/C=C/C1=C(C)CCCC1(C)C | inactive |
| C1CNCCN1 | inactive |
| C=CCOC(=O)CC(C)C | inactive |
| NC(=O)N/N=C/c1ccc([N+](=O)[O-])o1 | inactive |
| O=c1cc[nH]c(=O)[nH]1 | inactive |
| O=C(OCc1ccccc1)c1ccccc1 | inactive |
| CCOCCO | inactive |
| CN(C)Cc1cc(CN(C)C)c(O)c(CN(C)C)c1 | inactive |
| O=C1CCCCCN1 | inactive |
| COC(=O)c1ccc(C=O)cc1 | inactive |
| CC(=O)c1ccc(S(=O)(=O)NC(=O)NC2CCCCC2)cc1 | inactive |
| COc1cc(O)c(C(=O)c2ccccc2)cc1S(=O)(=O)O | inactive |
| CCn1cc(C(=O)O)c(=O)c2ccc(C)nc21 | inactive |

| SMILES | Potency |
| --- | --- |
| CCCCOCCOCCOC(C)=O | inactive |
| c1ccc2[nH]c(-c3cscn3)nc2c1 | inactive |
| CCN(CC)CCOC(=O)c1ccc(N)cc1 | inactive |
| O=C(O)CN(CC(=O)O)CC(=O)O | inactive |
| Nc1ccc(N=Nc2ccccc2)c(N)n1 | inactive |
| C[C@]12CC[C@@H]3c4ccc(O)cc4C[C@@H](CCCCCCCCCS(=O)CCCC(F)(F)C(F)(F)F)[C@H]3[C@@H]1CC[C@@H]2O (stereo not given in full) | inactive |
| OC[C@@H](O)[C@@H](O)[C@H](O)[C@H](O)CO | inactive |
| C=C(C)OC(C)=O | inactive |
| CCCCOCCOCCSC#N | inactive |
| C=C(C)C(N)=O | inactive |
| CC1(C)O[C@@H]2[C@@H](CO[C@@]3(COS(N)(=O)=O)OC(C)(C)O[C@@H]23)O1 | inactive |
| CC(=O)Oc1ccccc1C(=O)O | inactive |
| Cc1c(N(C)C)c(=O)n(-c2ccccc2)n1C | inactive |
| COc1ccccc1O | inactive |
| CC1=NN(c2ccccc2)C(=O)C1 | inactive |
| COCCOCCOC | inactive |
| COc1cc(C=O)ccc1O | inactive |
| Cn1cnc2c1c(=O)[nH]c(=O)n2C | inactive |
| N[C@@H](Cc1c[nH]c2ccc(O)cc12)C(=O)O | inactive |
| Cc1cnc(NC(=O)C2=C(O)c3ccccc3S(=O)(=O)N2C)s1 | inactive |
